The experiment concerns the target ZMYND11 480-602, Q15326.

Results on seven molecules are retold here after publication PMC8769072, “Proteome‐scale mapping of binding sites in the unstructured regions of the human proteome” (Molecular Systems Biology, 2022).

Sequence of ZMYND11 480-602, Q15326 (Q15326 480-602): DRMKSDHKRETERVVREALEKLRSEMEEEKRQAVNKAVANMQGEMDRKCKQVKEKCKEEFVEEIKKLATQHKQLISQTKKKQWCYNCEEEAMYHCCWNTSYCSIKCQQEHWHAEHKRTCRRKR

B1: NSD1, Q96L73 (peptide)
chain: MPVLESSSWPASKGLG
Take B1: the “selected by phage display” value was “confidence 3 (active)”.

B2: ENO4, A6NNW6 (peptide)
chain: NQEQPTTLSMPLLMVS
Regarding B2, the “selected by phage display” value was “confidence 2 (active)”.

B3: TDRD5, Q8NAT2 (peptide)
chain: GMPALESVTIGDDIWD
With B3, the “selected by phage display” value was “confidence 2 (active)”.

B4: KMT2A, Q03164 (peptide)
chain: AVFPDDMPTLSALPWE
For B4, the “selected by phage display” value was “confidence 3 (active)”.

B5: DENND3, A2RUS2 (peptide)
chain: MVVSMPNLQDIAMPEL
On to B5, for which the “selected by phage display” value is “confidence 3 (active)”.

B6: CBFA2T2, O43439 (peptide)
chain: QFHPTPPPLQHYTLED
With B6, the “selected by phage display” value is “confidence 2 (active)”.

B7: ZNF484, Q5JVG2 (peptide)
chain: EVEASMPQLWAGDSEG
For the molecule B7, the “selected by phage display” value was “confidence 2 (active)”.
